Screening data as filed in PubChem BioAssay.
Shown are actives, neighbours in structure and some others; about 2.9% of the full set was active somewhere.
Calb biofilm kill: clotrimazole potentiators killing Candida biofilms, primary screen, with clotrimazole, Alamar Blue. AID 834, 2007. C. albicans biofilm + clotrimazole. inhibition, % at 6 µM. 85,000 tested, 0.14% active;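 active = inhibition above 20%; inactive = inhibition below 20%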;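 also: preformed 24 hr biofilms exposed to compound for 48 hr; 0% = biofilm without compound and 100% = blank killed by clotrimazole plus chlorhexidine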
E-sel TNF inh: E-selectin induction blockers in HUVEC – imaging, immunofluorescence, high content, primary screen; 120,000 tested, 0.71% active; HUVEC TNFa-induced E-selectin immunofluorescence; inhibition, % at 2 µM;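 active = inhibition above the batch mean plus 3 SD, and confirmed as a hit on visual image review, cut at about 43% in these data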;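 also: 0% = TNF-stimulated DMSO wells and 100% = unstimulated control wells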
cytoskel mod: modifiers of F-actin cytoskeleton organization, primary screen, imaging, HUVEC, phalloidin staining, high-content imaging. inhibition, % at 2 µM. HUVEC TNFa F-actin phalloidin imaging. 91,000 tested, 0.18% active;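 active = inhibition above the batch mean plus 3 SD and confirmed as a hit by visual image inspection, cut at about 30% in these data, passing the limit was not always enough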
ERb coact inh: inhibitors of ERβ-SRC1 coactivator interaction, primary screen, biochemical, TR-FRET, ERβ LBD, SRC-1 peptide. TR-FRET ER-beta LBD / SRC1-Cy5 peptide binding; receptor agonist-loaded with 1 µM estradiol. inhibition, % at 25.6 µM. 86,000 tested, 1.3% active. AID 633, 2007;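 active = compounds whose percent inhibition of the receptor-coactivator binding signal exceeds about 50% in the single-dose screen, limit read from the data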;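 also: 0% = receptor plus peptide wells without compound and 100% = peptide-only wells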
ERa SRC1 pot: enhancers of ERα–SRC-1 coactivator binding, primary screen, biochemical, TR-FRET, ERα LBD, low estradiol; Estrogen receptor (Homo sapiens), P03372; TR-FRET ERalpha-LBD/SRC-Cy5 coactivator binding, 2 h; 100 = basal binding, no effect; coactivator binding (% of control), % at 25.6 µM; 86,000 tested, 1.3% active; in the data active = activity above about 200%;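 also: binding measured in presence of low estradiol as agonist stimulus; 0% = peptide alone without receptor and 100% = receptor with peptide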
ERa SRC1 inh: ERα–SRC-1 coactivator interaction inhibitors, primary screen, biochemical, TR-FRET, ERα LBD, estradiol-bound. Estrogen receptor (Homo sapiens), P03372. TR-FRET ER-alpha LBD / SRC-1 peptide. inhibition, % at 25.6 µM. 86,000 tested, 1.7% active. AID 629, 2007; in the data active = inhibition above about 50%;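 also: 0% = receptor plus peptide control and 100% = peptide only without receptor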
An asterisk follows results filed as active; ? = inconclusive; / = no result shown; [ ] = dose if it differs, or a comment.

SMILES | Calb biofilm kill | E-sel TNF inh | cytoskel mod | ERb coact inh | ERa SRC1 pot | ERa SRC1 inh
COc1ccccc1C(=O)OCC(=O)Nc1ccc(Cl)cn1 | / | -21 | / | / | / | /
COc1ccccc1CNC(=O)CSc1ccc(-c2ccncc2)nn1 | / | 5 | / | / | / | /
Cc1cc(NC(=O)CSc2nnc3c(C)cc4cc(C)c(C)cc4n23)no1 | 3 | / | 15 | 37 | 241*[fluorescence artefact?] | 74*[fluorescence artefact?]
COc1ccc(-n2nnnc2SCC(=O)NCc2ccco2)cc1OC | 8 | -1 | -28 | 18 | 96 | 11
Cc1cc(NC(=O)CN2CCN(c3ccccc3F)CC2)nc2c1c(=O)oc1ccccc12 | 8 | / | / | 32 | 96 | 43
O=c1[nH]c2ccc(Br)cc2c(-c2ccccc2)c1N1CCOCC1 | 2 | / | -8 | 19 | 429*[fluorescence artefact?] | 30
Cn1c(-c2cccc(Br)c2)cnc1NCc1cccnc1 | 5 | -1 | 2 | -1 | 104 | -3
Cc1cc(C)n(-c2nncn2NC(=O)c2ccc(Cl)cc2O)n1 | 0 | / | -24 | 0 | 138 | -2
COC(=O)N1[C@H](C)C=C[C@]1(Cc1ccccc1)C(=O)O | / | 96* | / | / | / | /
Cn1nc(C(=O)Nc2c(-c3ccccc3)nc3sccn23)c2ccccc2c1=O | 5 | 10 | 7 | 16 | 85 | 62*[fluorescence artefact?]
CCNc1ccc(Br)cc(C(=O)/C=C/c2ccc(Cl)cc2Cl)c1=O | 9 | -11 | 11 | 76*[fluorescence artefact?] | 101 | 85*[fluorescence artefact?]
O=C(Nc1sc2c(c1C(=O)O)CCC2)c1ccc(F)cc1 | / | 2 | / | / | / | /
Cc1nc2c(-c3ccc(F)cc3)cnn2c2c1CCC2 | / | 32 | / | / | / | /
O=c1c2ccccc2[nH]c(=S)n1C1CCCCC1 | 5 | / | -44 | -16 | 123 | -18
Oc1ccc(Nc2nc3ccccc3nc2Nc2ccc(O)cc2)cc1 | 1 | 46 | ? | 83*[fluorescence artefact?] | 14 | 73*[fluorescence artefact?]
COc1ccccc1CN1C(=O)c2cccc3cccc(c23)C1=O | / | 6 | / | / | / | /
O=c1cc(-c2ccccc2)nc2n1Cc1ccccc1-2 | 1 | 0 | 0 | 55*[fluorescence artefact?] | 75 | 34
Cn1c(CNC(=O)c2ccc(Cl)cc2)nnc1SCC(=O)Nc1sc2c(c1C#N)CCCC2 | -2 | / | -1 | 34 | 250* | 37
CCOC(=O)Cc1csc(NC(=O)CCN2C(=O)c3ccccc3C2=O)n1 | 10 | / | 7 | 97*[fluorescence artefact?] | 98 | 2
COc1ccc(N(CC(=O)NC(C)(C)C)S(=O)(=O)c2ccccc2)cc1OC | 8 | 2 | 7 | -8 | 125 | -8
O=C(Nc1ccccc1NC(=O)c1ccco1)c1ccco1 | 0 | / | / | -11 | 92 | -4
CC(=O)c1cccc(NC(=O)C2CCCCC2)c1 | / | -6 | 11 | -34 | 263* | -22
O=C1c2ccccc2CC1(Cc1ccccc1)Cc1ccccc1 | 6 | -21 | 1 | -6 | 279* | 1
CN(C1CCCCC1)S(=O)(=O)Cc1ccccc1 | 12 | -5 | / | 0 | 108 | -2
CCCS(=O)(=O)N1CCC(C(=O)NCCCOC)CC1 | 8 | 100* | 2 | 6 | 103 | -7
SMILES | Calb biofilm kill | E-sel TNF inh | cytoskel mod | ERb coact inh | ERa SRC1 pot | ERa SRC1 inh
O=C(Nc1nnc(-c2ccc3c(c2)OCCO3)o1)c1ccc(Cc2ccccc2)cc1 | 5 | -13 | 3 | 65*[fluorescence artefact?] | 351*[fluorescence artefact?] | 45
CC1CCCCC1NC(=O)Cn1c(CN2CCCCC2)nc2ccccc2c1=O (stereo not given) | 8 | -102 | 8 | -5 | 108 | 2
CCCN1CCCc2cc(CN)ccc21 | 10 | 7 | 54 | 54*[fluorescence artefact?] | 59 | 41
c1ccc2c(c1)OCC(c1nnc3sc(-c4cnccn4)nn13)O2 (stereo not given) | 3 | -23 | 0 | 82*[fluorescence artefact?] | 52 | 92*[fluorescence artefact?]
Cc1ccccc1NC(=O)c1ccccc1NC(=O)c1ccco1 | 2 | -20 | -9 | -10 | 95 | -24
N#CC1=C(SCC(=O)NC2CC2)NC(=O)C(C#N)C12CCCCC2 (stereo not given) | 10 | / | -18 | -13 | 129 | -7
